Assay results published in PubChem BioAssay (NCI).
This is part of a sample that, as a whole, favours compounds with a hit. Of some 83,000 tested, about 20% had one in any assay.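 Testing used 96-well plates and a 48-hour single-concentration exposure. Example: -40 means 40% of the starting cells died.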 Active and inactive are the calls of the source. How the source made its calls: active means growth percent below 10; inactive means the rest.

These compounds were tested on SF-539 CNS (assay: NCI-60 one-dose screen, 48 h (100 = growth as untreated, 0 = no growth, -100 = all killed)). Conditions: 10 µM unless noted.
With CC1=C(C)C(=O)C(NCCN2CCOCC2)=C(Br)C1=O the growth was 32.1% (inactive). N#Cc1ccc(C(=O)NNC(=O)CSc2nc3sc4c(c3c(=O)n2-c2ccc(Cl)cc2)CCCC4)cc1 was tested, and the growth was -43.9% (active). In the case of CCCCCCCOc1ccc(S(=O)(=O)Nc2ccc(C)c(F)c2C(=O)O)cc1, the growth is reported as 102% (inactive).

The compounds below were run on UACC-257 melanoma in the same assay as above. Conditions: 10 µM unless noted.
With O=C(CSc1nc2ccccc2c(=O)[nH]1)Nc1ccccc1C(=O)O the growth was 103% (inactive). In the case of Cn1cc(-c2cc(N)n3nc(-c4c[nH]c5ccccc45)cc3n2)c2ccccc21, the growth is reported as -92% (active). For Cc1cccc(/C=C/c2ccc(NC(=S)NCCCCN(C)C)cc2)c1, the growth was -65.4% (active). With Cc1ccc(N=Nc2c(N)nn3c(-c4cc5ccccc5oc4=O)ccnc23)cc1 the growth was 90.3% (inactive). In the case of O=C(Nc1nc2ccccc2s1)Nc1ccccc1Cl, the growth is reported as 98.8% (inactive). With COc1ccc(NC(=O)CSc2nnc(-c3ccc(-c4nc5ccc(Cl)cc5[nH]4)cc3)o2)cc1 the growth was 29% (inactive). With O=C1Nc2cc(-c3ccc(NS(=O)(=O)c4ccc(C(F)(F)F)cc4)cc3)ccc2/C1=C/c1ccc[nH]1 the growth was 26.3% (inactive). For COc1ccc(Nc2nnc(-c3c[nH]c4ccccc34)o2)cc1, the growth was 95.9% (inactive). With Cn1cc(-c2cc(N)n3nc(-c4c[nH]c5ccc(F)cc45)cc3n2)c2cccnc21 the growth was -87.3% (active). With O=C(NN1C(=O)/C(=C/C=C/c2ccc([N+](=O)[O-])o2)SC1=S)c1ccc([N+](=O)[O-])cc1 the growth was -82.2% (active). CN1C(=O)/C(=C/c2ccco2)S/C1=N/c1nccs1 was tested, and the growth was 117% (inactive).
